Compounds with a hit are over-represented: about 7.3% of the library has one in this group of screens.
uPA surface inh – inhibitors of cell surface uPA generation. cell surface uPA generation assay, qHTS. Potency, µM (series often up to 38.3 µM), hits mostly inhibitors. 330,000 compounds, 0.31% hits; active = well fitted inhibition curve with a large enough effect; inconclusive = small, poorly fitted or top-dose-only effect; inactive = no such curve, though single readings can be large or run the other way; tested in mouse RAW 264.7 cells; also: nearly all actives have a fitted effect of over 55% in size
FLuc counter – counter-screen for miR-21 project: firefly luciferase inhibitors or activators; P08659; purified FLuc, Km substrates, luminescence inhibition; Potency, µM (top dose mostly 57.5 µM), hits mostly inhibitors; 360,000 compounds, 6.9% hits; also: nearly all actives have a fitted effect of over 55% in size
Target sequence (P08659 whole entry, looked up): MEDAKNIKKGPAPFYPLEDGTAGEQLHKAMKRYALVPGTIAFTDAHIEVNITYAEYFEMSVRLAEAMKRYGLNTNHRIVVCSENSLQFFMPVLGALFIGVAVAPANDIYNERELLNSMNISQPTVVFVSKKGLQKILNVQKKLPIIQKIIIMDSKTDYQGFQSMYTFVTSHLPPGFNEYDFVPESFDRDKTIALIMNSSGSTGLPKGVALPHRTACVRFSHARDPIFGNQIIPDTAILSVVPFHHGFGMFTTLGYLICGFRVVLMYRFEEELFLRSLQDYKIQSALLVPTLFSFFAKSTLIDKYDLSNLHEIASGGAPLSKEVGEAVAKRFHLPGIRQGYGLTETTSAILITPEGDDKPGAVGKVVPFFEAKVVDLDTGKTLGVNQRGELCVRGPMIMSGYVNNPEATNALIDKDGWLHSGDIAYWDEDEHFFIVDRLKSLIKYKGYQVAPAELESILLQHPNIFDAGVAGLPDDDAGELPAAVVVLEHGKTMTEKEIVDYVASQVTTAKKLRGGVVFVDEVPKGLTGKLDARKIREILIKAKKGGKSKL
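Purified P. pyralis luciferase, 10 nM final, with Km-level 10 uM D-luciferin and 10 uM ATP in 50 mM Tris acetate pH 7.5, 10 mM Mg acetate, 0.01% Tween-20, 0.05% BSA; 6-point qHTS titration about 60 µM downward; luminescence read.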
Rab9 prom act – activators of Rab9 promoter | AID 485297 | 320,000 compounds, 2.8% hits | Potency, µM (highest dose often 9.22 µM), most hits filed as activators | Huh7 Rab9 promoter-luciferase reporter, luminescence, 24 h; also: nearly all actives have a fitted effect of over 60% in size
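Luminescence read-out: Huh7 cells stably expressing Rab9-luciferase, treated 24 h with compound at 37 °C, then lysed with luciferase reagent for 10 min at ambient before reading.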
ELG1 genotox – induces genotoxicity in HEK293T cells with luciferase-tagged ELG1. HEK293T ELG1-luciferase reporter, luminescence, 16 h. Potency, µM (titrated, usually from 46 µM), most hits filed as activators. 330,000 compounds, 1.3% hits; also: nearly all actives have a fitted effect of over 60% in size
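HEK293T cells expressing luciferase-tagged ELG1 were exposed to compound or DMSO vehicle for 16 hr at 37 °C and 5% CO2. Luciferase activity was then measured with ONE-Glo after 30 min at room temperature.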
SMN2 splice enh – enhancers of SMN2 splice variant expression; HEK293 SMN2-luciferase splicing reporter, luminescence, 30-36 h; Potency, µM (highest dose often 46.1 µM), actives largely listed as activators; 210,000 compounds, 2.8% hits; AID 1458; also: nearly all actives have a fitted effect of over 55% in size
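HEK293 cells carry an SMN2 […]–luciferase reporter in which exon 7 inclusion puts luciferase in frame. Cells were plated 10-12 h before compound addition, then incubated 30-36 h at 37C. ONE-Glo luminescence was read; sodium butyrate at 4.5 mM final served as control.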
NPC1 promoter act – activators of NPC1 promoter; Huh7 NPC1 promoter luciferase reporter, 24 h; Potency, µM (titrated, usually from 9.22 µM), most hits filed as activators; 320,000 compounds, 2.4% hits; AID 485313; also: nearly all actives have a fitted effect of over 60% in size
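In 1536-well qHTS, Huh7 cells harboring an NPC1 promoter–luciferase construct received compound for 24 h; activation was quantified by luminescence following luciferase reagent addition.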
Numbers stand for hits; - = inactive; ? = inconclusive; . = not tested or not shown; [ ] = dose if it differs, or a comment. Unless noted, calls follow the shape of the dose curve; as a rule, active = well fitted curve in the direction sought with a large enough effect; inconclusive = small, poorly fitted or top-dose-only effect, or another doubt; inactive = no such curve, though single readings can be large; an effect the other way counts as inactive or inconclusive.

SMILES	uPA surface inh	FLuc counter	Rab9 prom act	ELG1 genotox	SMN2 splice enh	NPC1 promoter act
O=C(NCc1ccco1)c1cc2c(s1)CCCCC2	.	13µM	1.6µM	12µM	14µM	4µM
Cc1cccc(N2CCN(C(=O)/C=C/c3cccs3)CC2)c1C	-	?	-	-	.	-
O=C(CSc1nnc(NC(=O)c2ccc(F)cc2)s1)NC1CC1	-	5.4µM	?	?	.	2.5µM
CCCOc1ccc(C(=O)Nc2nc(C)c(Cc3ccc4c(c3)OCO4)s2)cc1	?	?	-	-	-	-
Cc1cc(NC(=O)c2ccco2)cc(-c2nc3cc(Cl)ccc3o2)c1O	.	-	.	.	-	.
O=C(Cc1ccc(Cl)cc1)Nc1cccc(C(=O)Nc2ccccc2C(=O)O)c1	-	-	-	-	.	-
Cc1nn(-c2ccccc2)c(C)c1Cc1ccc(O)cc1	-	23.9µM	?	-	.	?
Cc1ccc(N2C(=O)CS(=O)(=O)C23C(=O)N(Cc2cccc(F)c2)c2ccccc23)cc1Cl (centres undefined)	.	-	.	.	-	.
Cc1cccc(C2=N/C(=C\c3cccs3)C(=O)O2)c1	?	2.1µM	-	-	-	-
Cc1cccc(C(=O)Nc2cccc(OCC(=O)O)c2)c1	-	15µM	-	-	.	-
CC(C)CC(=O)Nc1ccc(-c2nc3ccccc3c(=O)[nH]2)cc1	-	2.4µM	0.89µM	6.5µM	3.2µM	1.1µM
O=C(CSc1nnc(-c2cccnc2)o1)Nc1ccccn1	-	-	4µM	7.3µM	13µM	3.2µM
COc1cc(/C=C/C(=O)c2ccc(C)cc2)ccc1OCC#N	-	17µM	-	-	-	-
O=C(COc1ccccc1Cl)NC(=O)NC1CCCC1	-	13µM	?	?	-	-
O=C1CCCC(O)=C1N=Nc1ccc2c(c1)OCO2	-	9.53µM	3.16µM	16.4µM	15.8µM	?
CCCC1=Nc2cc(C(=O)NCc3ccc(OC)cc3)ccc2Sc2ccc(C)cc21	.	-	.	.	-	.
COc1ccc(-n2nc([N+](=O)[O-])c(=NCCc3ccc(Cl)cc3)n2O)cc1	-	-	-	-	?	-
Cc1nn(-c2ccccc2)c2c1N(CC(=O)N1CCN(c3cccc(Cl)c3)CC1)C(=O)CS2	.	-	.	.	.	.
CC(C)c1ccc(Nc2cc(C(=O)NC3CCCCC3)c3ccccc3n2)cc1	.	-	.	.	-	.
Cc1cccc(NC(=O)c2cc3ccccc3oc2=O)c1	-	0.6µM	1.4µM	2.1µM	.	1.1µM
O=c1/c(=C/c2ccc(O)cc2)sc2n1CCCN=2	-	9.5µM	2.8µM	?	.	-
CS(=O)(=O)N1CCc2cc(C(=O)OCC(=O)c3ccccc3)ccc21	-	4.8µM	3.5µM	13µM	-	3.2µM
O=C(COC(=O)c1cc(-c2ccccc2)nc2ccccc12)NC1CC1	-	.	.	-	.	.
CCc1cccc(C)c1NC(=O)CN1C(=O)c2ccccc2Sc2ncccc21	.	-	.	.	.	.
Cc1c(NC(=O)c2cc3ccccc3o2)cccc1-c1nc2ccccc2o1	.	?	.	.	-	.
SMILES	uPA surface inh	FLuc counter	Rab9 prom act	ELG1 genotox	SMN2 splice enh	NPC1 promoter act
CCCCOc1cccc(C(=O)NNC(=S)NC2CCCCC2)c1	-	-	-	-	-	-
COc1cc(/C=N/NC(=O)CCc2ccccc2)ccc1O	-	?	-	-	-	-
CCOc1ccc2nc(N3CCCC(C(=O)NCCc4ccc(OC)cc4OC)C3)sc2c1 (centres undefined)	.	?	.	.	14µM	.
CNc1nc2c(-c3ccc(Cl)cc3)nnn2c2ccccc12	-	-	-	?	.	-
O=C(NN=C1CCCCCC1)C(=O)Nc1cccc(Br)c1	-	6µM	-	-	-[1.84 µM]	-
Cc1ccccc1NS(=O)(=O)c1ccc2c3c(cccc13)C(=O)N2C	-	-	-	20.6µM	.	-
Cc1ccccc1-c1ncnn1-c1sc2c(c1C#N)CCCCC2	.	0.34µM	.	.	-	.
CC1CCN(C(=O)c2ccc(NC(=O)c3nsc4ccccc34)cc2)CC1	.	7.6µM	.	.	.	.
COc1ccc(O)c(-c2cc(-c3cccs3)[nH]n2)c1	-	21µM	?	-	?	-
Cc1nc(NC(=O)c2ccc(OCC(C)C)cc2)sc1Cc1ccc2c(c1)OCO2	?	21.3µM	?	-	-	-
Cn1c(=N)n(CC(=O)c2ccc(Br)s2)c2ccccc21	-	8.49µM	?	2.51µM	?	-
COc1ccc(-c2nnc(SCc3c(C)noc3C)o2)cc1	-	19µM	-	-	-	-
O=C(COc1ccc2c(-c3ccccc3)cc(=O)oc2c1)NC1CCS(=O)(=O)C1 (centres undefined)	-	?	-	-	.	-
O=C(NN1CCOCC1)c1cc(-c2ccc(Br)cc2)nc2ccccc12	-	?	-	-	-	-
CCOc1ccc2nc(N3CCCC(C(=O)NCCc4ccc(C)cc4)C3)sc2c1 (centres undefined)	.	-	.	.	-	.
COc1ccc2nc(C(C)O)[nH]c2c1 (centres undefined)	.	-	-	-	-	-
COc1ccc(-c2cn3c(n2)sc2cc(C(=O)NCc4cccs4)ccc23)cc1	.	-	.	.	.	.
Cc1ccc2c(c1)c1c(c(=O)n(Cc3ccccc3)c(=O)n1Cc1cccc(C(F)(F)F)c1)n2C	.	-	.	.	.	.
Cc1ccc(NC(=O)c2sc3ccccc3c2Cl)nc1	-	0.269µM	3.55µM	?	0.631µM	3.55µM
O=C(N/N=C/c1cccnc1)c1cccc(Br)c1	-	?	-	-	.	-
CCOC(=O)C(Cc1c[nH]c2ccccc12)NC(=O)c1ccccc1Br (centres undefined)	-	0.67µM	-	?	.	-
COc1ccc(NC2=NCCCCC2)cc1	-	-	-	-	.	-
Cc1nc2cc(-c3cccc(F)c3)nn2c(C)c1CCC(=O)NC(C)CCc1ccco1 (centres undefined)	-	15.1µM	-	-	-	-
CCCCNC(=O)Nc1ccc(C2SCCS2)cc1	-	15µM	?	?	.	?
c1ccc(-c2nnc3ccc(N4CCCC4)nn23)cc1	-	-	-	-	-	-
SMILES	uPA surface inh	FLuc counter	Rab9 prom act	ELG1 genotox	SMN2 splice enh	NPC1 promoter act
CCOC(=O)CC(=O)CSc1nc(-c2cccnc2)ccc1C#N	-	?	-	?	-	-
CCOC(=O)N1CCc2c(sc3c2c(=O)n(Cc2ccccc2)c(=O)n3CC(=O)Nc2cccc(CC)c2)C1	.	-	.	.	-	.
CCc1nc2ccc(C(=O)NCc3ccc(OC)c(OC)c3)cc2nc1CC	.	-	.	.	.	.
Cc1ccccc1N(C)S(=O)(=O)c1nnc(NC(=O)c2ccccc2F)s1	-	6.01µM	-	-	.	-
COc1ccc(-c2cc(C(=O)Nc3cccc(Cl)c3)no2)cc1	-	0.76µM	1.1µM	1.8µM	.	1µM
Cc1cccc(C(=O)Oc2ccc(/C=N/O)cc2)c1	-	7.6µM	-	?	-	-
O=C(N/N=C/c1ccccn1)c1ccncc1	-	?	?	?	.	?
Cc1occc1C(=O)NNC(=S)Nc1ccccc1	.	?	2.5µM	?	?	?
O=C(/C=C\c1ccco1)c1ccc(NC(=O)c2ccco2)cc1	-	10.7µM	?	?	.	?
